# Mdm2 MdmX PPI = inhibitors of human Mdm2/MdmX interaction; O15151+Q00987; SaOS-2 split-luciferase Mdm2/MdmX complementation, luminescence; inhibition, % at 8 µM; 330,000 compounds, 3% hits; AID 485346;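 active means inhibition of at least 50% at 8 µM in the primary screen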
# Peg3 promoter = Peg3 promoter activity inhibition; HeLa PEG-Prom luciferase reporter, luminescence, overnight; inhibition, % at 20 µM; AID 588405; 360,000 compounds, 1.7% hits;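 active means inhibition of at least 50% at 20 µM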
# HIF-2a block = blocks HIF-2a reporter activity | inhibition, % at 18.8 µM | 786-0 RCC cells HIF-2a reporter, luciferase luminescence, overnight | 360,000 compounds, 0.72% hits;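 active means inhibition of the luminescence signal of 40% or more relative to plate controls, in a single-dose primary screen at 18.75 µM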
# KKLEB cytotox = counter-screen for CF NF-kB inhibitors: cytotoxicity | KKLEB CF airway cells viability, ATPlite luminescence, overnight; active compounds read low; cells stimulated with P. aeruginosa culture filtrate | activity change (cytotoxicity), % at 5 µM | 360,000 compounds, 0.36% hits;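 active means corrected activity change at or below -50% at 5 µM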
# CF NFkB block = cystic fibrosis NF-kB activation inhibition; KKLEB NF-kB-GFP reporter, PAF-induced, GFP fluorescence overnight; inhibition, % at 5 µM; 360,000 compounds, 0.86% hits;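 active means at least 50% inhibition at 5 µM, scaled per plate between neutral and stimulator controls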;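 further: PAF is a Pseudomonas aeruginosa culture filtrate used as stimulus; plate controls were PAF-stimulated DMSO wells for no effect and unstimulated DMSO wells for full effect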
# ABHD5-PLIN5 inh = blocks binding of human ABHD5 to perilipin-5. Q00G26+Q8WTS1. Split G. princeps luciferase complementation, luminescence, 4 h. inhibition, % at 4 µM. 360,000 compounds, 0.78% hits. AID 602281;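 active means inhibition above the mean inhibition across every tested compound plus 3 SD, cut at about 22% in these data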;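 further: 0% = DMSO only wells and the 100% control is not disclosed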
# Target sequence (Q00G26 whole entry, looked up): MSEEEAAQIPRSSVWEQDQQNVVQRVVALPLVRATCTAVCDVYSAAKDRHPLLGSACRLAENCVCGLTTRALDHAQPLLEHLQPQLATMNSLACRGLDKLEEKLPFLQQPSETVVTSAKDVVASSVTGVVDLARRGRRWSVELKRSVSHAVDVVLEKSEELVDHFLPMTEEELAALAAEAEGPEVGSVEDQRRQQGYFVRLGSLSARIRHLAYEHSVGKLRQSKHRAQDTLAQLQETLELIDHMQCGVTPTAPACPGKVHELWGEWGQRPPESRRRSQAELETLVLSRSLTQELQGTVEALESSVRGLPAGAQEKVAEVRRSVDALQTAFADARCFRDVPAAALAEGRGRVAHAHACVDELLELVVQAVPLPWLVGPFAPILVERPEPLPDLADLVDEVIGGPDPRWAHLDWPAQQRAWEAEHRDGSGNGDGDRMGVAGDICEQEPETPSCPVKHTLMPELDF
# Target sequence (Q8WTS1 whole entry, looked up): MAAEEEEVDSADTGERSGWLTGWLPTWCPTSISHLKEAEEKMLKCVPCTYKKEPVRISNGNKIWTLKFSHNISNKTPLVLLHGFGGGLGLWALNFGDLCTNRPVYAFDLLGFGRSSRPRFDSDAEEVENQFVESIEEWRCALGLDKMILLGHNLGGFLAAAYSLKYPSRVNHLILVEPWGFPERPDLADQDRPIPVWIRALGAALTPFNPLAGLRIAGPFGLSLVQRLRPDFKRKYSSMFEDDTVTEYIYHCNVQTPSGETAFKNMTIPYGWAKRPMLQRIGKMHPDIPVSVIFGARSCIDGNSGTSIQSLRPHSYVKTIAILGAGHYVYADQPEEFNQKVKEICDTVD
# Mdm2-MdmX conf = human Mdm2/MdmX binding inhibition, confirmed. shares compounds with Mdm2 MdmX PPI. luminescent assay. inhibition, % at 8 µM. 10,000 compounds, 55% hits. AID 489028; in the data active means inhibition above about 40%
# Full FLuc ctr = full-length luciferase inhibition in Mdm2/MdmX counter-screen. SaOS-2 full-length luciferase counterscreen, luminescence. inhibition, % at 8 µM. shares compounds with Mdm2 MdmX PPI. 6,200 compounds, 77% hits;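 active means mean inhibition at 8 µM reaching about 37%, which flags the compound as non-specific, limit read from the data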;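 further: p53-null SaOS-2 cells with luciferase driven by a doxycycline-inducible promoter; compound on cells about two nights before reading with doxycycline added after day one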
# * marks the source's active call; other numbers are inactive results; . = not tested or not shown. An excerpt weighted towards active compounds, which were near 4.6% of everything screened.
SMILES,Mdm2 MdmX PPI,Peg3 promoter,HIF-2a block,KKLEB cytotox,CF NFkB block,ABHD5-PLIN5 inh,Mdm2-MdmX conf,others
Cc1ccc(S(=O)(=O)Nc2ccccc2C(=O)Nc2nc(-c3ccc(F)cc3)cs2)cc1,86*,41,9,-58*,49,-4,90*,Full FLuc ctr=22
CN(CC(=O)Nc1cccc(F)c1)C(=O)CN1C(=O)NC2(CCCC2)C1=O,22,0,11,-25,0,1,.,
Cc1nnnn1/C(=C\c1ccccc1)C(=O)OCC(=O)NC(C)(C)C,37,-22,25,-10,11,13,.,
O=C(CN1c2ccccc2Sc2ccccc21)N/N=C/c1ccc(Cl)cc1,71*,28,24,22,0,0,1,
COc1ccccc1N1CCCSC1=Nc1ccccc1,.,1,1,1,-10,-4,.,
O=C(Nc1cccc(-c2cnc3ccccc3n2)c1)c1ccccc1,57*,-21,-41,-4,-14,0,-34,
OC[C@H]1O[C@@](CO)(O[C@H]2O[C@H](CO)[C@@H](O)[C@H](O)[C@H]2O)[C@@H](O[C@H]2O[C@H](CO)[C@@H](O)[C@H](O)[C@H]2O)[C@@H]1O,.,3,-3,-22,7,4,.,
Cc1nnc(SC(C)C(=O)Nc2ccc(Cl)cc2Cl)[nH]c1=O (configuration not stated),8,9,15,16,6,2,.,
COc1cccc(OCC(=O)NC2CCS(=O)(=O)C2)c1 (configuration not stated),-12,16,10,8,-11,-9,.,
Fc1ccc2[nH]c3c(N4CCc5ccccc5C4)ncnc3c2c1,57*,17,12,-1,-15,12,34,
CCOc1ccc(C(=O)COC(=O)Cc2n[nH]c(=O)c3ccccc23)cc1,57*,13,6,-8,29,-6,75*,Full FLuc ctr=51*
Cc1cc(/C=C\c2ccc3cc(N(C)C)ccc3[n+]2C)c(C)n1-c1ccccc1,100*,64*,28,-14,-37,26*,92*,Full FLuc ctr=9
COc1ccccc1NC(=O)Cn1nnc(C(=O)NCc2cccs2)c1N,56*,-8,20,-10,25,-4,64*,Full FLuc ctr=68*
CC1(C)CC2CC(C)(CN2S(=O)(=O)c2ccccc2[N+](=O)[O-])C1 (configuration not stated),15,24,10,-5,39,-9,.,
Cc1cc(C(=O)CN2C(=O)C(=O)N(Cc3ccccc3)C2=O)c(C)n1-c1ccc2c(c1)OCCO2,29,22,15,-14,7,7,.,
CCOC(=O)c1c(C)[nH]c(C(C)=NNC(=O)c2cccs2)c1C,-94,-402,-309,12,-27,-1,.,
Cc1ccc(/C(N)=N/OC(=O)c2ccco2)cc1,-95,-233,-234,2,-11,-1,.,
CCOc1ccc(CN(C)C(=O)c2ccc(S(=O)(=O)N(C)c3ccccc3OC)cc2)cc1,-3,25,-3,2,-20,-1,.,
O=C(CCC(=O)c1cccs1)OCC(=O)c1ccccc1F,-21,10,-1,-1,1,-1,.,
CCN1CCN(c2ccc(S(=O)(=O)N3CCCCC3)cc2NC(=O)c2ccc([N+](=O)[O-])o2)CC1,53*,24,8,13,17,-7,28,
COc1ccc(NC(C)C(=O)Nc2cc(C(F)(F)F)ccc2N2CCOCC2)c(OC)c1 (configuration not stated),57*,30,26,-16,24,-5,21,
CC1=C(C(=O)N(C(C)C)C(C)C)CC(CC(=O)NCc2cccs2)C(=O)N1Cc1ccc(C(C)(C)C)cc1 (configuration not stated),.,24,5,4,-16,1,.,
O=C(CCN1C(=O)c2ccccc2S1(=O)=O)NCc1ccccc1,10,1,4,-3,14,1,.,
O=C(NCCCc1ccc(F)cc1)C1CCC(=O)N(CC2CCCCC2)C1 (configuration not stated),-4,17,6,-9,15,5,.,
CN(C(=O)c1cccc(NC(=O)Cc2ccc(NC(=O)C3CCN(C(=O)C4CCC4)CC3)cc2)c1)C1CC1,.,-19,-9,11,5,-1,.,
SMILES,Mdm2 MdmX PPI,Peg3 promoter,HIF-2a block,KKLEB cytotox,CF NFkB block,ABHD5-PLIN5 inh,Mdm2-MdmX conf,others
O=C(Cn1nc(-c2ccccc2)oc1=O)OCC(=O)c1ccccc1,15,9,8,8,-18,1,.,
O=C(CSc1nnnn1-c1ccccc1)Nc1nsc(-c2ccc(Cl)cc2)n1,11,-70,-70,-8,21,-1,.,
CCOC(=O)Cc1csc(/N=C/c2c(O)n(-c3ccc(C)c(C)c3)c(=O)c3ccccc23)n1,73*,2,15,-36,33,1,16,
Cc1nc2c(sc3nc(N4CCOCC4)c4c(c32)CC(C)(C)OC4)c(-c2ccc(Cl)cc2)c1C(=O)O,64*,29,21,-15,20,-6,32,
C=CCc1ccccc1OCC(=O)N/N=C/c1ccc(OC(C)=O)cc1OC(C)=O,52*,35,-13,-10,15,20,51*,Full FLuc ctr=37*
CN(CC1CCCO1)S(=O)(=O)c1ccc(C(=O)Nc2ccc(S(N)(=O)=O)cc2)cc1 (configuration not stated),-1,12,7,-2,5,-10,.,
O=C(c1ccc(S(=O)(=O)NCc2ccco2)cc1)N1CCCC1,-8,17,3,-1,3,-1,.,
Cn1cc(SCC(=O)Nc2nc3ccccc3s2)c2ccccc21,78*,7,-27,-32,23,-1,67*,Full FLuc ctr=62*
C=CCn1c(SCC(=O)c2c(N)n(C)c(=O)n(C)c2=O)nnc1-c1ccoc1C,25,-7,-5,-12,7,-2,.,
CC1CCCCC1NC(=O)NC(=O)COC(=O)c1nccnc1N (configuration not stated),32,3,6,11,-16,-8,.,
Cc1ccc(N(CC(=O)Nc2cc(Cl)ccc2Oc2ccccc2)S(C)(=O)=O)cc1C,52*,38,19,-5,3,-8,2,
O=C1C(=O)N(c2nccs2)C(c2ccccc2)/C1=C(\O)c1ccc2c(c1)OCCO2 (configuration not stated),74*,18,-54,-13,37,0,88*,Full FLuc ctr=21
Cc1cc(Oc2ccccc2)nc(NCc2ccccc2)n1,45,0,6,-13,12,-2,.,
CC(=O)Nc1ccc(S(=O)(=O)Oc2ccc3c(c2)C(C)=CC(C)(C)N3)cc1,98*,.,.,.,.,.,79*,Full FLuc ctr=21
CCOc1ccccc1NC(=O)CCSc1nc2n[nH]c(C)c2c(=N)n1-c1ccccc1Cl,28,29,16,-40,35,6,.,
